Assay outcomes deposited in PubChem by several laboratories.
An excerpt weighted towards active compounds, which were near 2.6% of everything screened.
COUP-TFII inh = NR2F2 transcriptional activity inhibitors, primary screen, cell-based, luciferase reporter, HEK293T, luminescence; inhibition, % at 8.6 µM; HEK293T NGFI-A luciferase reporter; 370,000 compounds, 0.7% hits;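 active means inhibition above a per-plate cutoff, mean inhibition of test wells between control levels plus 3 SD, cut at about 38% in these data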;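 further: cells cotransfected with COUP-TFII expression vector driving the NGFI-A reporter; 0% = median of COUP-TF2 test wells and 100% = reporter-only cells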
Target sequence (P24468 whole entry, looked up): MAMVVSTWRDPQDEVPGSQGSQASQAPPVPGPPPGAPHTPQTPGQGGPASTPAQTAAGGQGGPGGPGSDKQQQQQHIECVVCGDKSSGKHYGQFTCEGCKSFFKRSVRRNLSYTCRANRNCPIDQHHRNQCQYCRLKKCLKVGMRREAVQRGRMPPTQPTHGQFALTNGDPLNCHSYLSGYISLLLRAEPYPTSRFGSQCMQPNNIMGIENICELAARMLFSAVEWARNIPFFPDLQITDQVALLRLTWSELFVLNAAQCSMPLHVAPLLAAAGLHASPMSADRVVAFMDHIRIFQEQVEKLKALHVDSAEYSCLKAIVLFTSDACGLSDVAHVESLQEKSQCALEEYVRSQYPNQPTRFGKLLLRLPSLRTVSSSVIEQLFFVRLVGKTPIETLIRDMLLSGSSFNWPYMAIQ
H9c2 protect = cardioprotection against H2O2-induced cell death, primary screen, uHTS, H9c2 cells, ATPLite luminescence | protection from H2O2 cell death, % at 20 µM | AID 588492, 2011 | H9c2 cardiomyocytes, H2O2 injury protection, 2 h | 360,000 compounds, 0.63% hits;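 active means compounds giving at least 50% protection of heart cells from peroxide-induced death in the single-dose screen, raw or plate-pattern-corrected value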;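 further: 0% = DMSO wells with peroxide and 100% = DMSO wells without peroxide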
Jurkat NFkB inh = inhibitors of induced NF-kB luciferase reporter, primary screen, TCR NF-kB activation inhibitor project, cell-based, luminescence, uHTS; Jurkat, PMA/ionomycin-induced NF-kB luciferase reporter; inhibition, % at 4 µM; 330,000 compounds, 0.53% hits; in the data active means inhibition above about 50%
697 NFkB inh = inhibitors of PMA/ionomycin-induced NF-kB reporter, 697 cells, primary screen, B-cell NF-kB inhibitor project, cell-based, luminescence, uHTS; 697 B-cell NF-kB luciferase reporter, 16 h; inhibition, % at 4 µM; 330,000 compounds, 0.33% hits; AID 435022, 2010; in the data active means inhibition above about 35%
H9c2 TAG inh = inhibitors of triacylglycerol accumulation, primary screen, cell-based, uHTS, fluorescence, H9c2; H9c2 cells, Nile Red lipid (TAG) fluorescence; cells loaded with 200 µM oleic acid; inhibition, % at 12.5 µM; 230,000 compounds, 0.66% hits; AID 651582, 2012;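 active means pattern-corrected inhibition of lipid staining of at least 50% with the nuclear-stain viability signal not falling by more than 50%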;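 further: 0% = DMSO wells and 100% = triacsin C control wells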
Gli-Sufu block = Gli-Sufu pathway antagonists, primary screen, luciferase luminescence, Sufu-KO-LIGHT cells, uHTS | Sufu-KO-LIGHT fibroblasts, Gli luciferase reporter luminescence | inhibition, % at 5 µM | 340,000 compounds, 0.74% hits;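 active means inhibition above about 55%, limit read from the data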;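 further: 0% = DMSO-treated cells and 100% = wells with medium but no cells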
Gli-Sufu confirm = Gli-SUFU pathway antagonists, confirmation, single concentration, luciferase luminescence, Sufu-KO-LIGHT cells | shares compounds with Gli-Sufu block | Gli luciferase reporter | inhibition, % at 5 µM | 2,500 compounds, 40% hits | AID 602428, 2012;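 active means mean inhibition at 5 µM reaching about 45%, limit read from the data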;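 further: plate controls were DMSO-treated cells for no effect and wells lacking cells for full effect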
Gli cytotox = cytotoxicity in Sufu-KO-LIGHT cells, confirmation, cytotoxicity control for Gli-SUFU antagonist project, cell-based, ATP luminescence, single concentration | shares compounds with Gli-Sufu block | cytotoxicity, % at 5 µM | 2,500 compounds, 32% hits | AID 651994, 2013;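 active means mean cytotoxicity at 5 µM above about 25%, limit read from the data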;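 further: cells exposed to compound overnight for roughly 16 to 18 hours; plate controls were DMSO wells with cells for no effect and medium without cells for full effect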
Wnt3a counter = Wnt3a reporter signal inhibition, confirmation, counter-screen for Gli-SUFU antagonist project, Wnt-LIGHT cells, luminescence, single concentration | shares compounds with Gli-Sufu block | Wnt3a-driven luciferase reporter | inhibition, % at 6.25 µM | 2,500 compounds, 20% hits | AID 651995, 2013;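 active means mean inhibition above about 25%, limit read from the data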
The depositor's hits bear a star; x = no result given.

SMILES	COUP-TFII inh	H9c2 protect	Jurkat NFkB inh	697 NFkB inh	H9c2 TAG inh	Gli-Sufu block	Gli-Sufu confirm	Gli cytotox	Wnt3a counter
COc1ccc(S[C@]2(C(=O)N3CCN(C(C)=O)CC3)CC(=O)N[C@@H]2c2ccc(OC)cc2)cc1	4	x	x	x	x	x	x	x	x
COC(=O)[C@@]12CCCCC3=C1N(CCC3)C(=O)[C@H]2CC(=O)NCCC(C)C	2	x	x	x	x	x	x	x	x
O=C1CCC2(CCC(c3ccccc3)CC2)N1CC[C@@H](O)c1ccccc1 (stereo partly drawn)	15	x	x	x	x	x	x	x	x
Cc1nc(-c2cc(-c3ccc(Cl)cc3)no2)cs1	-35	-17	-103	-155	x	-75	x	x	x
C=C(C)CSc1nnc([C@@H](NC(=O)OC(C)(C)C)C(C)CC)o1 (stereo partly drawn)	6	-5	0	-32	x	94*	20	13	-31
CC1CN(S(=O)(=O)c2ccc(C(=O)Nc3nnc(-c4ccccn4)o3)cc2)CC(C)O1 (stereo not drawn)	9	3	-4	7	x	-5	x	x	x
Cc1ccc(S(=O)(=O)N2c3ccc(F)cc3C[C@H]2CSc2ccccc2)cc1	9	x	x	x	x	x	x	x	x
CC(=O)Nc1ccc(C(/C=C/c2ccccc2)Cc2ccccc2)cc1 (stereo not drawn)	-16	x	x	x	x	x	x	x	x
C=CCN1C(=O)[C@@H](CC(=O)NCc2cccs2)[C@]2(C(=O)OC)CCCCC=C12	3	x	x	x	x	x	x	x	x
CCC(C)NS(=O)(=O)c1ccc(S(=O)(=O)N2CCCC3(CCCCC3)C2)cc1 (stereo not drawn)	-3	-23	33	-11	x	53	43	26*	6
Cc1[nH]c(C)c(S(=O)(=O)Nc2ccccc2Cl)c1C(=O)N1CCCC1	-6	-1	-3	7	x	58*	20	-1	5
CC1(C)CC(=O)N(c2ccc(Cl)cc2Cl)C(=O)C1	7	-3	15	16	x	68*	7	4	-12
Cc1cc(NC(=O)CSc2nc3c([nH]c4ccccc43)c(=O)n2-c2ccccc2F)no1	-4	-4	6	-18	17	58*	56*	23	19
Cc1ccsc1/C=N/n1c(-c2ccncc2)n[nH]c1=S	2	1	-6	-10	x	56*	10	7	1
COC(=O)[C@]12C[C@H](CC(=O)NCCCCc3ccccc3)C(=O)N(CCc3ccc(OC)c(OC)c3)C1=C[C@H](COCc1ccccc1)O[C@@H]2C	1	x	x	x	x	x	x	x	x
CN(c1ccccc1)c1nc(N2CCCC2)nc(-n2ccnc2)n1	-2	20	6	-28	24	-5	x	x	x
O=C(Nc1ccc(Oc2ccccc2)nc1)C1CCN(Cc2ccccc2)CC1	18	-2	7	6	-7	65*	17	3	-13
O=C(Nc1ccccc1)c1nc[nH]c1C(=O)Nc1ccccc1F	-10	1	x	x	-16	x	x	x	x
Cc1cccc(Cn2cc(COC(=O)Nc3ccc(F)cc3)nn2)c1	3	x	x	x	x	x	x	x	x
CC(C)(C)NC(=O)C(=O)NNC(=O)c1cccc(F)c1	-26	1	-6	-25	13	84*	-1	9	-28
CCOC(=O)c1sc(NC(=S)NC(=O)c2ccccc2)c(C(=O)OCC)c1C	2	-10	4	-45	x	18	x	x	x
O=C(Nc1ccc(N2CCOCC2)cc1)c1cccc(S(=O)(=O)N2CCCCC2)c1	-15	-10	17	3	16	1	x	x	x
CC(=O)c1ccc(NC(=S)N2CCN(C(=S)Nc3ccc(C(C)=O)cc3)C(C)C2)cc1 (stereo not drawn)	-5	-4	6	4	26	58*	9	31*	-10
CCCCNC(=O)c1cn(CC)c2ccc(S(=O)(=O)N3CCCCCC3)cc2c1=O	18	-5	23	16	x	52	19	40*	-28
CCCCN1CC(COCc2ccccc2)Oc2cccc(N3CCCCC3)c2S1(=O)=O (stereo not drawn)	-13	x	x	x	x	x	x	x	x
SMILES	COUP-TFII inh	H9c2 protect	Jurkat NFkB inh	697 NFkB inh	H9c2 TAG inh	Gli-Sufu block	Gli-Sufu confirm	Gli cytotox	Wnt3a counter
S=C(c1ccc(-c2cccc(Cl)c2)o1)N1CCOCC1	-51	-9	-95	-180	x	-50	x	x	x
O=C(Nc1ccc2c(c1)OCO2)c1cc(Cl)ccn1	-47	-12	-140	-134	3	-77	x	x	x
COc1cc(C(=O)NC2CCN(C)CC2)ccc1Nc1ncc2c(n1)N(CCc1ccccc1)CCC(=O)N2C	-90	10	x	x	x	75*	67*	3	-13
Cc1ccccc1CNCc1ccc2c(c1)OCO2	20	1	0	9	x	51	27	4	1
O=c1c2ccccc2cnn1-c1ccc(Br)cc1	-53	-20	-127	-167	0	-2	x	x	x
CCOC(=O)c1c(C)[nH]c(C(=O)Cn2nnc(-c3ccc(Cl)cc3)n2)c1C	6	-10	-18	9	x	56*	12	13	-11
CC(C(=O)NCCS(=O)(=O)c1ccc(Cl)cc1)S(=O)(=O)c1ccc(Cl)cc1 (stereo not drawn)	5	3	-22	-16	12	72*	18	6	5
O=C(CNC(=O)Cc1ccccc1)NCC(=O)OCc1ccccc1	5	-4	20	25	10	99*	10	16	-11
CCOc1ccc(S(=O)(=O)Nc2ccc(C(=O)N3CCCC3)cc2)cc1	6	9	2	-16	-2	2	x	x	x
CCc1ccc(CCNC(=O)OC2CC3CC2[C@H]2CCCCN2C3)cc1 (stereo partly drawn)	-28	x	x	x	x	x	x	x	x
